PubChem BioAssay AID1159580 (chemical genetic matrix, 2015)
Several values for one entry are separate records, joined by “and”; a condition that tells them apart may be missing. Identical values can stand only once. Out of some 5,500 compounds screened, about 2,000 (36%) were called active. Roughly 18% stayed inconclusive and do not appear here. Cut-off read from the data, not from the text of the source: active = normalized growth mostly below about 0.91 (no sharp cut-off); inconclusive = no clear call, values can overlap the other calls; inactive = mostly above about 0.92. Some of the results follow.

Test: chemical genetic growth profiling, strain panel (AID 1159580);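 note: tested at 20 µM; growth read once vehicle control cultures reached saturation at 30 °C; 1 = growth at the plate median or of vehicle wells; lower values mean less growth of the strain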
Conditions: S. cerevisiae deletion strains, growth OD

Measured: normalized growth

COc1ccc(CCC(=O)c2c(O)cc(O[C@@H]3O[C@H](CO)C(O)[C@H](O)C3O[C@@H]3O[C@@H](C)[C@H](O)[C@@H](O)[C@H]3O)cc2O)cc1O (some centres not stated)
inactive: locus YAL013W, strain DEP1, active compounds read low 1 | locus YAL021C, strain ccr4, active compounds read low 0.994 | locus YAL026C, strain drs2, active compounds read low 1.04 | locus YAL030W, strain snc1, active compounds read low 1.01 | locus YBL061C, strain skt5, active compounds read low 1.02 | locus YBR009C, strain hhf1, active compounds read low 1.02 | locus YBR021W, strain FUR4, active compounds read low 0.997 | locus YBR023C, strain chs3, active compounds read low 1.02 | locus YBR171W, strain sec66, active compounds read low 1.04 | locus YBR229C, strain ROT2, active compounds read low 0.998 | locus YBR231C, strain swc5, active compounds read low 1.03 | locus YBR279W, strain paf1, active compounds read low 1.02 | locus YCL011C, strain gbp2, active compounds read low 1.02 | locus YCL016C, strain dcc1, active compounds read low 1.01 | locus YCL029C, strain bik1, active compounds read low 0.972 | locus YCL061C, strain MRC1, active compounds read low 1.02 | locus YCL069W, strain vba3, active compounds read low 1.02 | locus YCR088W, strain abp1, active compounds read low 1.02 | locus YDL005C, strain med2, active compounds read low 1.03 | locus YDL035C, strain GPR1, active compounds read low 0.999 | locus YDL040C, strain nat1, active compounds read low 0.998 | locus YDL074C, strain BRE1, active compounds read low 0.966 | locus YDL101C, strain DUN1, active compounds read low 0.995 | locus YDL134C, strain PPH21, active compounds read low 0.997 | locus YDL185W, strain tfp1, active compounds read low 0.955 | locus YDL192W, strain arf1, active compounds read low 0.976 | locus YDR001C, strain nth1, active compounds read low 1.01 | locus YDR069C, strain doa4, active compounds read low 1.04 | locus YDR101C, strain arx1, active compounds read low 0.987 | locus YDR137W, strain rgp1, active compounds read low 1.04 | locus YDR150W, strain NUM1, active compounds read low 1.01 | locus YDR159W, strain sac3, active compounds read low 1.1 | locus YDR162C, strain NBP2, active compounds read low 0.99 | locus YDR195W, strain ref2 0.986 | locus YDR297W, strain sur2, active compounds read low 1.02 | locus YDR318W, strain mcm21, active compounds read low 0.978 | locus YDR334W, strain swr1, active compounds read low 1.03 | locus YDR335W, strain msn5, active compounds read low 1.01 | locus YDR388W, active compounds read low 0.995 | locus YDR392W, strain spt3, active compounds read low 1.02 | locus YDR502C, strain sam2, active compounds read low 1 | locus YEL003W, strain gim4, active compounds read low 1.02 | locus YEL037C, strain rad23, active compounds read low 1.01 | locus YEL061C, strain CIN8 (second series), active compounds read low 1.01 | locus YEL061C, strain CIN8, active compounds read low 0.999 | locus YER015W, strain faa2, active compounds read low 1.01 | locus YER016W, strain bim1, active compounds read low 1.03 | locus YER110C, active compounds read low 0.983 | locus YER111C, strain swi4, active compounds read low 1.01 | locus YER155C, strain BEM2 (second series), active compounds read low 1.03 | locus YER155C, strain BEM2, active compounds read low 0.992 | locus YER167W, strain BCK2, active compounds read low 0.994 | locus YFR010W, strain ubp6, active compounds read low 1.02 | locus YGL078C, strain dbp3, active compounds read low 0.994 | locus YGL086W, strain mad1, active compounds read low 0.999 | locus YGL167C, strain pmr1, active compounds read low 1.03 | locus YGL173C, strain kem1, active compounds read low 1.03 | locus YGL227W, strain vid30, active compounds read low 1.02 | locus YGL240W, strain doc1, active compounds read low 1.05 | locus YGL248W, strain PDE1, active compounds read low 1 | locus YGL253W, strain hxk2, active compounds read low 1.02 | locus YGR078C, strain PAC10, active compounds read low 1.01 | locus YGR135W, strain pre9, active compounds read low 1 | locus YGR229C, strain SMI1, active compounds read low 1.01 | locus YGR252W, strain gcn5, active compounds read low 1.07 | locus YHR013C, strain ard1, active compounds read low 1 | locus YHR027C, strain rpn1, active compounds read low 1.02 | locus YHR030C, strain SLT2, active compounds read low 1 and 0.973 | locus YHR079C, strain IRE1 (second series), active compounds read low 0.98 | locus YHR079C, strain IRE1, active compounds read low 0.961 | locus YHR094C, strain hxt1, active compounds read low 0.966 | locus YHR129C, strain ARP1, active compounds read low 0.998 | locus YHR142W, strain chs7, active compounds read low 1.01 | locus YHR200W, strain rpn10, active compounds read low 0.975 | locus YIL066C, strain RNR3, active compounds read low 0.994 | locus YIL073C, strain SPO22, active compounds read low 0.941 | locus YIL125W, strain kgd1, active compounds read low 0.981 | locus YIR030C, strain dcg1, active compounds read low 0.988 | locus YJL092W, strain hpr5, active compounds read low 1.01 | locus YJL095W, strain BCK1 (second series), active compounds read low 1.01 | locus YJL095W, strain BCK1, active compounds read low 0.969 and 0.981 | locus YJL115W, strain asf1, active compounds read low 1.02 | locus YJL129C, strain trk1, active compounds read low 1.03 | locus YJL134W, strain LCB3, active compounds read low 0.999 | locus YJL154C, strain vps35, active compounds read low 1.01 | locus YJL164C, strain tpk1, active compounds read low 0.995 | locus YJL166W, strain qcr8, active compounds read low 1.02 | locus YJL168C, strain set2, active compounds read low 0.978 | locus YJL187C, strain SWE1 (second series), active compounds read low 0.984 | locus YJL187C, strain SWE1, active compounds read low 1.04 | locus YJR043C, strain POL32, active compounds read low 0.963 | locus YJR066W, strain TOR1, active compounds read low 0.896
